Compound activity: PubChem BioAssay, several laboratories
In the library only some 27% were active in any assay of this set; here they are far more common.
Cav3 T inh: human Cav3.2 channel inhibition, primary screen; O95180; Cav3.2-expressing cells, Fluo-4 calcium fluorescence FDSS; active compounds read low; B-score at 10 µM; 4% of 100,000 active; AID 449739;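 active means single-dose well whose peak fluorescence ratio is a statistical outlier from its plate by either plate-standardised score or position-corrected B-score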
CYP2C19 activ: increases human CYP2C19 enzyme activity | P33261 | recombinant CYP2C19, luciferin-H EGE luminescence; active compounds read high; 0 = fully inhibited enzyme, 1 = untreated enzyme | activation factor at 5 µM | 96,000 tested, under 10 active | AID 1025;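 active means activation factor of at least 2 at 5 µM in the primary screen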;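 further: 0 = wells with 2.5 mM tranylcypromine and 1 = vehicle-only wells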
CYP2C9 inhib: human CYP2C9 inhibition; CYP2C9 Supersomes, luciferin-H conversion, luminescence; inhibition, % at 5 µM; 20% of 96,000 active;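 active means blocking of liver enzyme CYP2C9 beyond about 50% at 5 µM, limit read from the data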
CYP2C19 inhib: blocks human cytochrome P450 2C19. P33261. CYP2C19 Supersomes, luciferin-H EGE luminescence, 30 min. inhibition, % at 5 µM. 21% of 96,000 active. AID 778;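 active means CYP2C19 inhibition above a set limit at 5 µM in the primary screen, cut at about 50% in these data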;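 further: plate controls were negative control wells for no effect and 2.5 mM tranylcypromine positive control for full effect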
CYP2C9 activ: CYP2C9 (human) activation; P11712; recombinant CYP2C9, luciferin-H conversion, luminescence; active compounds read high; factor 1 = untreated enzyme, 0 = blocked; activation factor at 5 µM; 1.4% of 96,000 active; AID 1024;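 active means activation factor of 2 or more for CYP2C9 at a 5 µM dose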;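 further: 0 = sulfaphenazole-blocked wells and 1 = vehicle-only wells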
Numbers without * were called inactive; · = no result shown.

SMILES | Cav3 T inh | CYP2C19 activ | CYP2C9 inhib | CYP2C19 inhib | CYP2C9 activ
CCOc1ccccc1C(=O)NC(C(=O)Nc1ccccc1N1CCOCC1)C(C)C (stereo unspecified) | 0.0911 | 0.6 | 73.3* | 38.5 | 0.3
O=C(Nc1ccc(OC(=O)c2cccs2)cc1)c1ccco1 | -0.139 | 0.9 | -17.7 | 6.9 | 1.2
Cc1ccc(S(=O)(=O)N2CCN(CC(=O)NC3CCCc4ccccc43)CC2)cc1C (stereo unspecified) | -3.29 | 0.3 | -12.1 | 69.9* | 1.1
O=C(Nc1nc2n(n1)C(c1ccccc1)C=C(c1ccccc1)N2)c1ccco1 (stereo unspecified) | -2.47 | 0.7 | 72.9* | 31.4 | 0.3
COC(=O)C1=C(C)N(Cc2ccc(OC)cc2)C(=O)C1 | -0.513 | 0 | 33.7 | 97.4* | 0.7
Cc1cc2c(=O)n(CC(=O)NCC(=O)N3CCN(Cc4ccccc4)CC3)cnc2s1 | · | 0.8 | 51.8* | 17.1 | 0.5
Cc1ccc(Cn2ccc(NC(=O)c3cc(-c4ccc(Br)cc4)on3)n2)cc1 | 0.131 | 1 | 17.5 | -3.5 | 0.8
c1ccc(C2OC3c4cccc5cccc(c45)C3N2c2ccccc2)cc1 (stereo unspecified) | -2.67 | · | · | · | ·
COC(=O)C1CCN(C(=O)N2CCOCC2)CC1 | 1.31 | 0.9 | 4.9 | 13.1 | 1
CCC(c1nnnn1CCOC)N(Cc1cc2c(C)cc(C)cc2[nH]c1=O)CC1CCCO1 (stereo unspecified) | -0.122 | 0.9 | 20.6 | 10.9 | 0.8
COc1ccc(Cn2c(=O)n(Cc3ccco3)c(=N)c3c4c(sc32)COC(C)(C)C4)cc1 | -2.57 | 0.4 | 91.2* | 61.1* | 0.1
Cc1cccc(-n2nc3c(c2NC(=O)c2ccc(S(=O)(=O)N4CCOCC4)cc2)CSC3)c1C | · | 0.9 | 17.0 | 6.9 | 0.8
CC1S/C(=C(\C#N)C(N)=O)N(c2ccc(F)cc2)C1=O (stereo unspecified) | 1.16 | 1.1 | 5.6 | -10.8 | 0.9
c1ccc(C[n+]2csc3ccccc32)cc1 | -0.452 | 0.6 | 55.4* | 40.6 | 0.4
Cc1ccccc1S(=O)(=O)Cc1ccc(C(=O)NCc2cccs2)o1 | 0.0864 | 0.6 | 44.2 | 40.3 | 0.6
Cc1cccc(NC(=O)CCN2CC(C)OC(C)C2)c1 (stereo unspecified) | 0.0963 | 0.3 | 2.5 | 72.9* | 1
CCOC(=O)c1sc(NS(=O)(=O)c2ccc(C)cc2)nc1C | -1.93 | 0.6 | 77.1* | 42.4 | 0.2
COc1cc2c(c(OC)c1)C(c1cccc(OC)c1OC)CC(=O)N2 (stereo unspecified) | -0.175 | · | · | · | ·
Cc1cccc(N2CCN(C(=O)C34CC5CC(CC(C5)C3)C4)CC2)c1C | -1.24 | 0.8 | 28.6 | 21.5 | 0.7
Cn1c(SCC(N)=O)nnc1C1CCN(S(=O)(=O)c2ccccc2C(F)(F)F)CC1 | 0.293 | 1 | -103.4 | -4.7 | 2*
O=C(CCCn1c(=O)[nH]c2cc(Cl)ccc2c1=O)NCCC1=CCCCC1 | -0.352 | 1 | -4.3 | 4.9 | 1
CCCOc1ccc(/C(O)=C2\C(=O)C(=O)N(CCCN(C)C)C23C(=O)N(C)c2ccccc23)cc1 (stereo unspecified) | · | 1 | -19.8 | -3.5 | 1.2
C=CCSc1nnc(-c2ccncc2)n1-c1ccc(OCC)cc1 | -0.00708 | 0 | 54.1* | 99.2* | 0.5
CC1Cc2ccccc2N1C(=O)Cn1cc([N+](=O)[O-])cn1 (stereo unspecified) | 0.0287 | 0.9 | 0.6 | 11.5 | 1
c1ccc(Oc2cnc3ccccc3n2)cc1 | -1.38 | 0.7 | 2.5 | 29.7 | 1
SMILES | Cav3 T inh | CYP2C19 activ | CYP2C9 inhib | CYP2C19 inhib | CYP2C9 activ
COc1ccc(-c2cc(=O)oc3c(C)c(OCc4nn[nH]n4)ccc23)cc1 | 2.06 | 0.2 | 97.1* | 78.7* | 0
CC(OC(=O)c1ccccc1NCc1ccco1)C(=O)Nc1ncc(Cl)cc1Cl (stereo unspecified) | · | 0.3 | 80.7* | 66.4* | 0.2
c1ccc(-c2nn3c(C4CCCCC4)nnc3s2)cc1 | -1.06 | 0.8 | 37.7 | 20.7 | 0.6
C=CCSc1nncn1/N=C/c1ccc(OC)cc1 | 1.39 | 0.2 | 35.9 | 81.6* | 0.6
CCN1CCN(C(=O)c2ccc3c(c2)N(Cc2ccc(F)cc2)C(=O)c2ccccc2S3=O)CC1 (stereo unspecified) | -7.15* | · | · | · | ·
COc1ccccc1NS(=O)(=O)c1cc(Cl)ccc1OC | -2.35 | 0 | 48.5 | 97.0* | 0.5
CCOC(=O)c1cccc(NC(=O)CSc2nnc(-c3ccncc3)n2CCCOC)c1 | -2.44 | 0.5 | 63.7* | 50.3* | 0.4
CC#CCN1c2ccccc2[C@]23C[C@@H](C(=O)OC)N(C(=O)NC4CCCCC4)C2=NC(C(=O)OC)=C(C(=O)OC)[C@H]13 | -0.737 | · | · | · | ·
CCOC(=O)C1=C(N)Oc2cc(C)n(C)c(=O)c2C1c1ccncc1 (stereo unspecified) | 0.0712 | 0.3 | 72.6* | 71.9* | 0.3
O=C(COC(=O)Cc1ccc(S(=O)(=O)N2CCOCC2)s1)NCCc1ccccc1 | 0.381 | 0.7 | 60.2* | 33.1 | 0.4
O=C1CNC(=O)N1CC(=O)N1CCCc2ccccc21 | 1.07 | 1 | -7.8 | -2.4 | 1.1
CCN(c1ccccc1)S(=O)(=O)c1cc(C(=O)O)ccc1C | -0.522 | 1 | 0.8 | 3.6 | 1
Cc1ccc(CNC(=O)C(C)OC(=O)c2cccs2)cc1 (stereo unspecified) | 1.06 | 0.2 | 67.7* | 76.7* | 0.3
Fc1cccc(NC(=S)Nc2ccc(Br)cc2)c1 | -2.18 | 0.2 | 57.6* | 81.7* | 0.4
COc1ccc(CC(=O)OCC(=O)Nc2c(C)n(C)n(-c3ccccc3)c2=O)cc1 | 0.308 | 1.2 | -18.5 | -23.0 | 1.2
Cc1ccc(S(=O)(=O)N(C)c2ccc(OCC(=O)O)cc2)cc1 | 0.302 | 1 | 33.9 | -0.8 | 0.7
CCC(=O)c1cc(F)c(N2CCN(C(=O)Cc3ccccc3)CC2)cc1C | 0.515 | 0.2 | 83.5* | 84.9* | 0.2
O=C(Nc1nccs1)C(=O)c1c[nH]c2ccccc12 | 0.038 | 0.4 | 18.5 | 63.0* | 0.8
Cc1ccc(Cn2ccc(NC(=O)c3cc(-c4ccccc4)on3)n2)cc1 | -0.0443 | 0.9 | -5.6 | 5.7 | 1.1
COc1ccc(-c2nc(CCNC(=O)c3cccs3)cs2)cc1 | -3.43 | 0.6 | 75.6* | 39.5 | 0.2
CCCCOC(=O)c1cccnc1 | 0.909 | · | · | · | ·
O=C1CCC(=O)N1CN(Cc1ccco1)CN1C(=O)CCC1=O | -0.732 | 1.1 | -8.2 | -11.9 | 1.1
CCOC(=O)Nc1ccc2ncn(C)c(=O)c2c1 | 0.95 | 1 | 5.9 | 2.2 | 0.9
Cc1ccccc1C(=O)NC1CCN(Cc2nnnn2C2CCCC2)CC1 | -0.0951 | · | · | · | ·
CCC(=O)NCCC(c1ccco1)c1ccccc1OC (stereo unspecified) | 0.882 | · | · | · | ·
